About 83,000 compounds went through this panel and 20% of them were active in at least one assay; those are over-represented in the sample as a whole.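 A percent growth of 40 corresponds to 60% growth inhibition; 0 means no net growth; -100 means all cells died. Active threshold: below 10.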 Calls of active or inactive are those of the source.

For this test, the system named is MDA-MB-468 breast. Put plainly: NCI-60 one-dose screen, 48 h (100 = growth as untreated, 0 = no growth, -100 = all killed). Particulars: 10 µM unless noted.
For the molecule `COc1cc2nc(-c3cnc(N(C)C)nc3)nc(NC3CCN(Cc4ccccc4)CC3)c2cc1OC`, the growth was -72.1% (active).
The same measure for `COC(=O)C12C3C(=O)N(c4ccc(OC)cc4)C(=O)C3C(c3cn(-c4ccccc4)nc3C)N1[C@H](c1cn(-c3ccccc3)nc1C)[C@@H]1C(=O)N(c3ccc(OC)cc3)C(=O)[C@@H]12` (stereo not given in full): 97.4% (inactive); for `O=C1CN(CCN2CC(=O)NC(=O)C2)CC(=O)N1`: 94.8% (inactive).
The same measure for `CCOC(=O)c1c(NCC(=O)Nc2ccc(Br)cc2)sc2c1CCCC2`: 7.05% (active).
For the molecule `CN1CCN(c2ccc(-c3ccc4ncc(C#N)c(Nc5ccc(F)c(Cl)c5)c4c3)cc2)CC1`, the growth was 1.52% (active).
The same measure for `C(CCCC1=NCCO1)CCCC1=NCCO1`: 95% (inactive); for `NN1C(=O)CSC1=S`: 119% (inactive).
For the molecule `CC1(C)CC[C@]2(C(=O)N3CCOCC3)CC[C@]3(C)C(=CC[C@@H]4[C@@]5(C)CC[C@H](OC(=O)c6cccnc6)C(C)(C)[C@@H]5CC[C@]43C)[C@@H]2C1`, the growth is 45.6% (inactive).
As for `c1cc(-c2nnc(SSc3ncnc4nc[nH]c34)o2)ccn1`, the figure is -9.07% (active).
For `O=C1C=CC[C@H](/C=C/c2ccccc2)O1`, the growth was 10.2% (inactive).
For `Cc1ccc(NC(=S)NNC(=S)NNc2ccccc2)cc1C`, the growth was 99.6% (inactive).
The same measure for `Oc1ccc(CSc2nnc(-c3ccccc3)n2-c2ccccc2)c2cccnc12`: -2.77% (active).
As for `C=C1C(=O)O[C@H]2[C@H]1CC/C(COC(=O)NCCc1ccc(OC)cc1)=C\CC[C@@]1(C)O[C@@H]21`, the growth is -2.57% (active).
Turning to `COc1ccc(Cn2c(SC)nc(=O)n(Cc3ccc(Cl)cc3)c2=O)cc1`, the growth was 107% (inactive).
Take `CCN(CCCOc1ccc2c(Nc3cc(CC(=O)Nc4cccc(F)c4)[nH]n3)ncnc2c1)CCOP(=O)(O)O`: the growth was 67.6% (inactive).
As to `CC(=O)Oc1c(C)c(C)c2c(c1C)CCC(C)(CC(=O)OCCCCCCCCCCC[P+](c1ccccc1)(c1ccccc1)c1ccccc1)O2` (stereo not given), the growth was -55.7% (active).
The same measure for `N#CC1C(=N)Cc2ccccc2-c2ccccc21` (stereo not given): 9.26% (active).
With `C=C1CC[C@@H]2[C@]3(C)COC(c4ccccc4)O[C@@H]3CC[C@@]2(C)[C@@H]1C/C=C1/C(=O)OC[C@H]1O` (stereo not given in full), the growth is 91.4% (inactive).
Regarding `COc1ccc2oc(=O)cc(-c3c(C#N)c(N)n4nc(N)c(C#N)c4c3C#N)c2c1`, the growth was 94.7% (inactive).
As for `N#CC1=C(N)n2nc(-c3ccncc3)nc2NC1c1cccc2ccccc12` (stereo not given), the figure is 76.1% (inactive).
The same measure for `CC1=CC(=O)c2ccccc2C1=O`: 111% (inactive); for `CC[C@@H](C)/C=C(C)/C=C/C(O)=C1\C(=O)N[C@@H](Cc2ccc(OC(=O)[C@@](OC)(c3ccccc3)C(F)(F)F)cc2)C1=O`: 110% (inactive).
The same measure for `O=C1c2c(c3c4cccnc4[nH]c3c3ccc4ccccc4c23)C(=O)N1CCN1CCNCC1`: 87.1% (inactive); for `COc1ccc(-c2n[nH]nc2-c2cc3ccccc3s2)cc1O`: 40.8% (inactive); for `CCN(CC)c1ccc(/C=C(\C#N)c2cc3ccccc3[nH]2)cc1`: 47.3% (inactive).
For the molecule `Cc1ccc2c(n1)C(=O)C(Cl)=C(Nc1ccc(C(C)C)cc1)C2=O`, the growth is -44.8% (active).
Consider `CCCC(=O)NC(c1ccc2c(c1)OCO2)c1cc(Cl)c2cccnc2c1O` (stereo not given), for which the growth was 7.89% (active).
Take `COc1ccc(/C(C)=C(\c2ccc(Cl)cc2)c2ccc(OCCN3CCCC3)cc2)cc1F`: the growth was 37.5% (inactive).
`Cc1cc2c(C)c3cc(C)c(N)cc3nc2cc1N`: the growth was -5.78% (active).
For the molecule `CCCCCCCCn1ccc2cc(NC(=O)CN3CCN(c4nc(C)cc(Cl)n4)CC3)ccc21`, the growth was 92.8% (inactive).
Turning to `Nc1c(O)c(S(=O)(=O)O)c(O)c2c1C(=O)c1ccccc1C2=O`, the growth was 1.06% (active).
As for `C=CCNC(=S)NN`, the figure is 56.5% (inactive); as for `CC1(C)CCc2cc(-c3ccn(S(=O)(=O)c4ccc(Cl)cc4)n3)ccc2O1`, 48.9% (inactive); as for `CN1CCCc2cc(/C=C3\SC(=S)N(C(Cc4ccc(O)cc4)C(=O)O)C3=O)ccc21` (stereo not given), 93.6% (inactive).
The same measure for `Cc1c(CC(=O)OCCO)cc(-c2ccc(Cl)cc2)n1-c1ccccc1`: 89.1% (inactive).
As for `Cc1nnc2c(Cc3ccccc3)nc3ccccc3n12`, the growth is 89.6% (inactive).
In the case of `CN1CCN(CCCCCN=c2cc3c(=O)n(CCCCCN4CCN(C)CC4)c(=O)c4c(NCCCCCN5CCN(C)CC5)cc5c(O)n(CCCCCN6CCN(C)CC6)c(=O)c2c5c4-3)CC1`, the growth is -50.8% (active).
For `N#C/C(=C/C=C/c1ccccc1)S(=O)c1ccccc1` (stereo not given), the growth is -56% (active).
The same measure for `O=C(O)CCCCCCCCCCN1C(=O)/C(=C2/C(=O)N(CC(=O)O)c3ccc(Br)cc32)SC1=S`: 102% (inactive); for `CCN(CC)CCOC(COc1cc(C)cc(C)c1)COc1cc(C)cc(C)c1`: 9.41% (active).

The values are drawn from PubChem BioAssay (NCI).
